The values below come from PubChem BioAssay (NCATS).

Experiment [1] is described as follows: Primary qHTS for inhibitors of nuclear receptor binding SET domain protein 2 (NSD2) in an RCH-ACV wild type WT cells (2C) (AID 1645877). Also: nearly all actives have a fitted effect of over 70% in size. Also: potency is read from the fitted curve at half-maximal effect. In general terms: Quantitative high-throughput screening tests each substance at several concentrations.
The target of experiment [2] is Phospholipid hydroperoxide glutathione peroxidase GPX4 (Homo sapiens) (UniProt P36969). As to the kind of experiment: Primary qHTS Assay for Inhibitors of Recombinant Selenoprotein Glutathione Peroxidase 4 (GPX4) (AID 1845192). Also: nearly all actives have a fitted effect of over 65% in size. Also: potency is read from the fitted curve at half-maximal effect. In outline: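 Steps: GPX4 plus compound, 30 min RT; add GR/GSH/NADPH master mix; start with cumene hydroperoxide; read 340/450 nm fluorescence at 0 and 15 min. Finals were 200 nM GPX4, 1 mM GSH, 0.5 mM CHP, 0.5 mM NADPH, 100 nM GR.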
Phospholipid hydroperoxide glutathione peroxidase GPX4 (Homo sapiens), sequence (P36969 whole entry, looked up): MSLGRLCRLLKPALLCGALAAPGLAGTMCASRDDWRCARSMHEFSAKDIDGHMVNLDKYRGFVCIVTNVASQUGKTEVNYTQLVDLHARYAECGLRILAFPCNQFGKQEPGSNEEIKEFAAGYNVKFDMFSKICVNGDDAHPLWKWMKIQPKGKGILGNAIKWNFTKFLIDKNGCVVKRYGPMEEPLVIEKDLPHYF

In experiment [3] the target is Luciferin 4-monooxygenase (Photinus pyralis) (UniProt P08659). The experiment is described as follows: Primary firefly luciferase (FLuc) qHTS assay for identification of artifact compounds. (AID 1845220). Also: nearly all actives have a fitted effect of over 60% in size. The method, boiled down:
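D-luciferin and ATP (10 uM each, final) in Tris acetate buffer pH 7.6 were incubated with compounds for 15 min at room temperature. The reaction was started with 10 nM Photinus pyralis luciferase and luminescence read after 5 min. Percent inhibition was fitted to a 4-parameter Hill equation.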

Experiment [4] in a line: Primary fluorescence-based thiol-reactive (MSTI) qHTS assay for identification of artifact compounds. (AID 1845221). Also: nearly all actives have a fitted effect of over 65% in size. Also: potency is read from the fitted curve at half-maximal effect.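 As to activity change, negative = thiol reactive: series mostly up to about 54 µM; thiol-reactive compounds lower the probe fluorescence signal.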 In outline:
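In PBS pH 7.4 with 2% DMSO, each compound met 4 uM MSTI for one hour at ambient temperature, shielded from light, before fluorescence detection.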

The test system of experiment [5] is Nanoluciferase (engineered Oplophorus gracilirostris luciferase). The experiment is described as follows: Primary Nanoluciferase (NLuc) qHTS assay for identification of artifact compounds. (AID 1845222).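 Also: series mostly up to about 54 µM; 0% = DMSO and -100% = no enzyme.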 In outline: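 Diluted conditioned medium from NLuc-expressing S16 cells treated with compounds for 15 min at room temperature, then Nano-Glo substrate added; luminescence read after 5 min. Percent inhibition versus no-enzyme and DMSO controls fitted to 4-parameter Hill equation.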

Experiment [6] in a line: Primary redox qHTS assay for identification of artifact compounds. (AID 1845223).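 Also: 0% = DMSO and 100% = reference compound.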 The method, boiled down:
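Redox-cycling detection via DTT (250 uM final) oxidation coupled to Amplex Red (25 uM)/HRP (250 mU/mL) in HBSS. 15 min preincubation plus 30 min after DTT, room temperature. Ex/Em 525/598 nm; 4-parameter Hill fit against DMSO and 10 uM DA3003.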

“And” between values parts separate entries of the source, which are not always exact repeats. Equal entries are not always repeated. Values without a mark were called inactive. Inconclusive results are not listed. The source made the active and inactive calls. Calls follow the shape of the dose curve; as a rule, active = well fitted curve in the direction sought with a large enough effect; inconclusive = small, poorly fitted or top-dose-only effect, or another doubt; inactive = no such curve, though single readings can be large; an effect the other way counts as inactive or inconclusive.

With `O=C(O)Cc1ccc2oc(-c3ccc(NC(=O)/C=C/c4ccc(Br)cc4)c(F)c3)nc2c1`, the Potency entry in experiment [1], in experiment [2], in experiment [3], in experiment [4], in experiment [5] and in experiment [6] was “inactive” each time.
For the compound `Cc1ccc(C(=O)N(CCCN)C(c2nc3cc(Cl)ccc3c(=O)n2Cc2ccccc2)C(C)C)cc1` (centres undefined), the Potency in experiment [1] is 7.3 nM (active). The Potency entry in experiment [2], in experiment [3], in experiment [4], in experiment [5] and in experiment [6] was “inactive” in each case.
Turning to `C[C@@H]1CCC2C(C)(C)[C@H](O)CC[C@]2(C)[C@@]12Cc1c(O)cc3c(c1O2)CN([C@@H](CCC(=O)O)C(=O)O)C3=O` (some centres undefined), the Potency result in experiment [1], in experiment [2], in experiment [3], in experiment [4], in experiment [5] and in experiment [6] was “inactive” in each case.
Take `CCC(C)C(=O)OC1CC(O)C23C4OCC5(C(O)CC2C1(C)C(O)O4)C3C(=O)CC1(C)C(c2ccoc2)CC2OC215` (centres undefined): the Potency in experiment [1] was 126 nM (active). Besides, the Potency entry in experiment [2], in experiment [3], in experiment [4], in experiment [5] and in experiment [6] was “inactive” each time.
Regarding `COc1ccc(/C=C/C(=O)O[C@@H]2[C@@H](O)[C@@H](O)[C@H](O[C@@H]3C=C(CO)[C@H]4[C@H](O[C@@H]5O[C@H](CO)[C@@H](O)[C@H](O)[C@H]5O)OC=C[C@H]43)O[C@H]2C)cc1O`, the Potency entry in experiment [1], in experiment [2], in experiment [3], in experiment [5] and in experiment [6] was “inactive” in each case. In addition, in experiment [4], the Potency is 3980 nM (active).
Turning to `C/C=C(\C)C(=O)O[C@H]1[C@@H](O[C@]2(COC(=O)CC(C)C)O[C@H](COC(=O)C(C)CC)[C@@H](OC(C)=O)[C@@H]2O)O[C@H](COC(C)=O)[C@@H](O)[C@@H]1O` (some centres undefined), the Potency entry in experiment [1], in experiment [2], in experiment [3], in experiment [4], in experiment [5] and in experiment [6] was “inactive” each time.
Turning to `CCC1=CC2CN(C1)Cc1c([nH]c3ccccc13)[C@@](C(=O)OC)(c1cc3c(cc1OC)N(C)[C@H]1[C@@](O)(C(=O)OC)[C@H](OC(C)=O)[C@]4(CC)C=CCN5CC[C@]31[C@@H]54)C2` (some centres undefined), in experiment [1], the Potency is 31.7 nM (active). In addition, the Potency result in experiment [2], in experiment [3] and in experiment [5] was “inactive” each time.
As to `C[C@@H]1C(=O)O[C@H]2[C@@H](O)C34[C@H]5C[C@@H](C(C)(C)C)C36[C@@H](OC(=O)[C@@H]6O)O[C@@]4(C(=O)O5)[C@@]12O` (some centres undefined), the Potency entry in experiment [1], in experiment [2], in experiment [3], in experiment [4], in experiment [5] and in experiment [6] was “inactive” in each case.
Consider `NC1(C(=O)NC(CCO)c2ccc(Cl)cc2)CCN(c2ncnc3[nH]ccc23)CC1` (centres undefined), for which the Potency in experiment [1] is 1300 nM (active). The Potency result in experiment [2], in experiment [3], in experiment [4], in experiment [5] and in experiment [6] was “inactive” each time.
In the case of `COc1ccc(C[C@H](N)C(=O)N[C@@H]2[C@H](O)[C@H](n3cnc4c(N(C)C)ncnc43)O[C@@H]2CO)cc1`, the Potency in experiment [1] is 205 nM (active). The Potency result in experiment [2], in experiment [3], in experiment [4], in experiment [5] and in experiment [6] was “inactive” in each case.
For `CC(=O)c1cc2c(cc1O)OC(C)(C)C=C2`, the Potency result in experiment [1], in experiment [2], in experiment [3], in experiment [4], in experiment [5] and in experiment [6] was “inactive” in each case.
With `COc1ccc(C2=N[C@@H](c3ccc(Cl)cc3)[C@@H](c3ccc(Cl)cc3)N2C(=O)N2CCNC(=O)C2)c(OC(C)C)c1`, in experiment [1], the Potency was 1630 nM (active). Besides, the Potency result in experiment [2], in experiment [3], in experiment [4], in experiment [5] and in experiment [6] was “inactive” in each case.
In the case of `COc1cccc2cc3c(c(O[C@@H]4O[C@H](CO[C@@H]5O[C@H](CO)[C@@H](O)[C@H](O)[C@H]5O)[C@@H](O)[C@H](O)[C@H]4O)c12)C(C)OC3=O` (some centres undefined), the Potency result in experiment [1], in experiment [3], in experiment [5] and in experiment [6] was “inactive” throughout. For the same compound, the Potency in experiment [2] is 9880 nM (active).
In the case of `C=C(C)C1CCC2(C(=O)O[C@@H]3O[C@H](CO[C@@H]4O[C@H](CO)[C@@H](O)[C@H](O)[C@H]4O)[C@@H](O)[C@H](O[C@@H]4O[C@@H](C)[C@H](O)[C@@H](O)[C@H]4O)[C@H]3O)CCC3(C(=O)O)C(CCC4C5(C)CCC(O)C(C)(C)C5CCC43C)C12` (some centres undefined), the outcome in experiment [1] was “inactive [at 9.23 µM]”; in experiment [3] it was “inactive [at 11.6 µM]”. For the same compound, the Potency entry in experiment [2] was “inactive”. The activity change, negative = thiol reactive in experiment [4] is 301% [at 11.5 µM]. In addition, the activity, negative = inhibition in experiment [5] is 0% [at 11.6 µM]. Further, the redox activity (% of DA3003) in experiment [6] is 10.3% [at 11.5 µM].
Turning to `COc1cc2c(cc1OC)-c1[nH]nc(Nc3cccc(F)c3)c1C2`, the Potency is 57.8 nM (active) in experiment [1] and 1890 nM (active) in experiment [4]. The Potency result in experiment [2], in experiment [3], in experiment [5] and in experiment [6] was “inactive” each time.
Consider `NC(=O)c1cccc2cn(-c3ccc(C4CCCNC4)cc3)nc12` (centres undefined), for which the Potency was 2050 nM (active) in experiment [1] and 20200 nM (active) in experiment [2]. The Potency result in experiment [3], in experiment [4], in experiment [5] and in experiment [6] was “inactive” each time.
`COc1ccc(CNC(=O)c2cc(-c3cncc(C)c3)ncc2-c2nccs2)nc1OC`: the Potency entry in experiment [1], in experiment [2], in experiment [3], in experiment [4], in experiment [5] and in experiment [6] was “inactive” each time.
As to `CNC(=O)c1cccc(-c2ccc3c(N4CCOC[C@@H]4C)nc(N4CCOC[C@@H]4C)nc3n2)c1`, the Potency in experiment [1] is 230 nM (active) and 326 nM (active) and 296 nM (active). In addition, the Potency result in experiment [2], in experiment [3], in experiment [4], in experiment [5] and in experiment [6] was “inactive” in each case.
For the compound `CC(NC(=O)C(O)C(C)C)C(=O)NC1C(=O)N(C)CCc2ccccc21` (centres undefined), the Potency entry in experiment [1], in experiment [2], in experiment [3], in experiment [4], in experiment [5] and in experiment [6] was “inactive” in each case.
As for `Clc1cc2c(NC3CCCC3)nnc(-c3ccncc3)c2cc1Cl`, the Potency result in experiment [1], in experiment [2], in experiment [3], in experiment [4], in experiment [5] and in experiment [6] was “inactive” throughout.
`CCCCc1ccc(C(=O)Nc2cc(-c3ccc(Cl)cc3)nn2-c2ccc(Cl)cc2)cc1`: the Potency entry in experiment [1], in experiment [2], in experiment [3], in experiment [4], in experiment [5] and in experiment [6] was “inactive” in each case.
For `CC1(C)CC[C@]2(C(=O)O[C@@H]3O[C@H](CO)[C@@H](O)[C@H](O)[C@H]3O)CC[C@]3(C)C(=CCC4[C@@]5(C)C[C@@H](O)[C@H](O)[C@](C)(C(=O)O)C5CC[C@]43C)C2C1O` (some centres undefined), the Potency entry in experiment [1], in experiment [2], in experiment [3], in experiment [4], in experiment [5] and in experiment [6] was “inactive” throughout.
